The structures appear in SMILES notation.

The assay is described as follows: probe aEGFR binding to arrayed compounds – biochemical, biotinylated probe, 635/667 nm fluorescence, primary screen (AID 1097).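 Also: probe is a biotinylated anti-EGFR antibody binding compounds printed on slides; score combines fluorescence near 667 nm and signal to noise of each spot.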 Conditions: small-molecule microarray, higher = more signal.
`N#Cc1ccc(NN2C(C(O)c3ccc(Br)cc3)C=CC3C(=O)N(c4ccccc4)C(=O)C32)cc1` (stereo unspecified) returned a composite z-score of 0.233.
As for `CC1CC/C=C\[C@H]2OC34C=CCN(c5ccc(Cl)cc5)C(=O)[C@H]3N(C(C)CO)C(=O)[C@]4(C)C2C(=O)O1` (stereo partly specified), the figure is -0.173; as for `CO[C@H]1O[C@H](CO)[C@@H](OC(=O)Nc2ccc(Br)cc2)[C@@H]2OC(=O)[C@@H](Cc3ccccc3)C/C=C/C[C@H](Cc3ccccc3)C(=O)O[C@@H]12`, -0.0668; as for `CCOC(=O)C[C@H]1[C@H](OC(=O)c2cc3ccccc3oc2=O)[C@@H](NC(=O)c2ccccc2)c2cc(OCCCO)ccc2N1C(=O)c1ccccc1`, 0.223.
As for `O=C1OCCC=C[C@H]2OC34C=CCN(c5ccc6ccccc6c5)C(=O)[C@H]3N(CCCO)C(=O)[C@@H]4C12` (stereo partly specified), the figure is -0.295; as for `O=C1C2C=CC(C(O)C3CC=CCC3)N(Nc3ccccc3)C2C(=O)N1c1ccccc1` (stereo unspecified), 0.153.
Next, `Cc1ccc(S[C@]2(C(=O)NC(C)C)CC(=O)N(Cc3cc(C(F)(F)F)cc(C(F)(F)F)c3)[C@@H]2c2ccc(CO)cc2)cc1`: -0.302; `CCOC(=O)C[C@H]1[C@H](OC(=O)c2ccccc2-c2ccccc2)[C@@H](NC(=O)c2ccc3ccccc3n2)c2cc(OCCCO)ccc2N1C(=O)Cc1ccc(OC)cc1`: -0.12.
Take `CC(C)c1ccc(NN2C(C(O)c3ccc(C#N)cc3)C=CC3C(=O)N(c4ccccc4)C(=O)C32)cc1` (stereo unspecified): the composite z-score worked out at 0.16.
As for `CCC#CCN(Cc1ccccc1Br)[C@H](/C=C/C1CC1)[C@@H](O)Cc1ccccc1`, the figure is -0.18; as for `C=C[C@@H](OC)[C@H](OC(=O)Nc1ccc(OC)cc1)c1ccc(O)c(F)c1`, -0.199; as for `C=CCC(OC(C)=O)[C@@H]1[C@@H](N(Cc2ccc(-c3cccc(C(F)(F)F)c3)o2)C(=O)c2ccc(-c3ccccc3)cc2)c2cc(OCCCO)ccc2N1C(=O)Cc1ccc2ccccc2c1` (stereo partly specified), -0.235.
As for `CCOC(=O)C1=C[C@@H](c2ccccc2)N(S(=O)(=O)c2ccc(C)cc2)[C@H]1c1ccc(OC)cc1`, the figure is 0.756; as for `CS(=O)(=O)CCOC(=O)C1=CC(CCCO)=CC(c2ccc(CN3CCCC3)cc2)N(Cc2sc3ccccc3c2Cl)C=C1C(=O)OCCS(C)(=O)=O` (stereo unspecified), 0.447; as for `CCOC(=O)C[C@H]1[C@H](OC(=O)Cc2ccc3c(c2)OCO3)[C@@H](NC(=O)c2ccc3ccccc3n2)c2cc(OCCCO)ccc2N1C(=O)c1ccc2ccccc2n1`, -0.124.
Regarding `C=CCC(OC(C)=O)[C@@H]1[C@@H](N(Cc2ccc(-c3ccccc3)cc2)C(=O)c2ccc(-c3ccccc3)cc2)c2cc(OCCCO)ccc2N1C(=O)c1ccc2ccccc2c1` (stereo partly specified), the composite z-score is -0.0531.
As for `Cc1ccc(NN2C(C(O)c3c(F)cccc3Cl)C=CC3C(=O)N(C4CCCCC4)C(=O)C32)cc1` (stereo unspecified), the figure is 0.0708; as for `CN(C)C(=O)[C@]1(Cc2ccccc2CN=[N+]=[N-])N=C(c2ccc(OCCCO)cc2)O[C@@H]1c1ccccc1`, 0.0958; as for `Cc1ccc(S[C@]2(C(=O)O)CC(=O)N(C3CCCCC3)[C@@H]2c2ccc(CO)cc2I)cc1`, -0.0369.
As for `CCOC(=O)C[C@H]1[C@H](OC(=O)c2cc3ccccc3oc2=O)[C@@H](NC(=O)CC(C)C)c2cc(OCCCO)ccc2N1C(=O)c1ccc2ccccc2n1`, the figure is 0.326; as for `CCOC(=O)C[C@H]1[C@H](OC(=O)c2ccc(-c3ccccc3)cc2)[C@@H](NC(=O)CC(C)C)c2cc(OCCCO)ccc2N1C(=O)c1ccc2ccccc2n1`, -0.0828; as for `CCOC(=O)C[C@H]1[C@H](OC(=O)c2ccc(C(=O)c3ccccc3)cc2)[C@@H](NC(=O)c2ccc3ccccc3n2)c2cc(OCCCO)ccc2N1C(=O)Cc1ccc(OC)cc1`, -0.206.
The molecule `COc1ccc([Si](C)(C)[C@@H]2[C@@H](CC(=O)N(CCO)Cc3ccccc3)O[C@]3(C(=O)N(Cc4cccc(N5CCCCC5=O)c4)c4ccccc43)[C@H]2C)cc1` returned a composite z-score of -0.151.
Next, `COC(=O)[C@]1(CCS(=O)(=O)c2ccccc2)N=C(c2ccc(OCCCO)cc2)O[C@@H]1c1ccccc1N=[N+]=[N-]`: 0.6; `COC(=O)[C@@]1(Cc2ccccc2)[C@H]2c3cc(C(=O)N4CCCC4)n(CCc4ccccn4)c3C[C@H]2CN1C(=O)c1ccccc1`: 0.338; `CCCN1C(=O)[C@@]2(Cc3ccccc31)N=C(c1ccc(OCCCO)cc1)O[C@H]2c1ccccc1`: 0.0192.
In the case of `COC(=O)[C@@]1(Cc2ccc(F)cc2)[C@H]2c3cc(C(=O)N(C)C)n(Cc4ccc(OC(F)(F)F)cc4)c3C[C@H]2CN1C(=O)c1ccccc1`, the composite z-score turned out to be 0.114.
Next, `CC(=O)N1CC2(CC2)CC1c1ccccc1` (stereo unspecified): 0.0986; `CC(C)[Si](C#CCCCC#N)(O[C@H](c1ccccc1)c1cn(Cc2ccccc2)nn1)C(C)C`: -0.0681; `COCCOC(=O)N1C(=O)[C@@]2(c3cc(C#CC4(O)CCCCCC4)ccc31)[C@H](c1ccc(O)cc1)N1[C@H](c3ccccc3)[C@H](c3ccccc3)OC(=O)[C@H]1[C@@H]2C(=O)N1CCN(c2ncccn2)CC1`: -0.0234.
Next, `CC1=C2[C@@H](CCc3ccccc3)OB(O)C[C@@H]2[C@@H]2C(=O)N(Cc3ccccc3)C(=O)[C@@H]2C1`: -0.0381; `CCOC(=O)C[C@H]1[C@H](OC(=O)Cc2ccc3c(c2)OCO3)[C@@H](NC(=O)C2CCCCC2)c2cc(OCCCO)ccc2N1C(=O)c1ccccc1`: -0.0452; `COCCCNC(=O)[C@@]1(CCC(=O)OC(C)(C)C)N=C(c2ccc(OCCCO)cc2)O[C@H]1c1ccccc1N=[N+]=[N-]`: 0.458.
Next, `[N-]=[N+]=Nc1ccccc1C[C@]1(C(=O)NCC(O)CO)COC(c2ccc(OCCCO)cc2)=N1` (stereo partly specified): 0.58; `CCCC[C@@H](O)C1=C(COC)C[C@H]2C(=O)N(C)C(=O)[C@H]2[C@H]1CO`: -0.156.
Regarding `CCCCCCc1nc(Cc2cc(OC)c(OC)c(OC)c2)cc2c1[Si](C(C)C)(C(C)C)OC2`, the composite z-score was -0.232.
